Measured values from PubChem BioAssay (Tox21).
Inconclusive results are not listed. Values without a mark were called inactive. The source made the active and inactive calls. Calls follow the shape of the full dose curve.

assay: qHTS assay to identify small molecule antagonists of the sonic hedgehog signaling (Shh) pathway (AID 1259369); settings: NIH/3T3 Gli1-Luc reporter, Shh antagonist, luminescence 24 h; series mostly up to 92.4 µM; activity change, negative = inhibition: at the top concentration; also: nearly all actives have a fitted effect of over 45% in size
Excerpt: U.S. Tox21 Program National Center for Advancing Translational Sciences [NCATS] NIH Chemical Genomics Center [NCGC] U.S. Environmental Protection Agency [EPA] National Institutes of Environmental Health Sciences [NIEHS] National Toxicology Program [NTP] U.S. Food and Drug Administration [FDA] Tox21 Assay Overview: The sonic hedgehog (Shh) pathway is essential for normal embryonic development. Dysregulation of the Shh pathway can cause severe developmental defects in organs. Therefore chemicals that interfere with the pathway are potential developmental toxicants. A cell line designated 3T3Gli1-Luc (DMB/OARSA/CFSAN/FDA, Laurel, MD), a NIH/3T3 derived clone containing stably integrated Gli1-Luc reporter is used to detect chemical interference of the Shh pathway, by changes in the expression of the firefly Luc gene under the control of the Gli1 transcriptional response element. This cell line was used to screen Tox21 libraries for identifying and prioritizing the potential developmental toxicants that interfere Shh pathway. Conditioned medium-stimulated mode was used to screen for chemicals inhibiting Shh signaling.
Tox21 Assay Protocol Summary: 3T3 Gli1-Luc cells were dispensed at 2,000 per well in 5uL of culture medium into white solid bottom 1536-well plates (Greiner Bio-One, Monroe, NC) using a Multidrop Combi (Thermo Scientific, Waltham, MA) dispenser. The assay plates were incubated at 37 C and 5% CO2 for 4hr, and then 23nL of compounds dissolved in DMSO and positive control were transferred using a Pintool station (Wako, San Diego, CA). The compound transfer was followed by the addition of 1ul conditioned medium or assay buffer using two separate tips of Flying Reagent Dispenser (FRD, Aurora Discovery, San Diego, CA). The assay plates were incubated at 37C and 5% CO2 for 24hr. For luciferase read, 4uL of Amplite Luciferase reporter gene assay reagent (AAT Bioquest, Inc. Sunnyvale, CA) was added to each well of the assay plates using FRD and incubated at room temperature for 30min. The luminescence signal was measured using a ViewLux plate reader (Perkin Elmer, Shelton, CT).
% is scaled to controls: 0 for no effect and ±100 for the full control effect; potency is read from the fitted curve at half-maximal effect.

Row | Structure (SMILES) | activity change, negative = inhibition | Potency
1 | CCCCCCOC(=O)c1ccccc1O | -7.33% | 
2 | NC(=O)Nc1nc2ccccc2[nH]1 | 14.5% | 
3 | CN(C)N=Nc1ccccc1 | 0% | 
4 | O=C(O)C1CCC1 | 1.09% [at 42.5 µM] | 
5 | CCCCN(CCO)CCO | -5.85% | 
6 | CSc1ccc(C=O)cc1 | 0.192% | 
7 | C=C(C)C1CC=C(C)C(O)C1 (stereo not given) | 0.944% | 
8 | CCN1CCCC(OC(=O)C(c2ccccc2)c2ccccc2)C1 (stereo not given) | -16% [at 42.5 µM] | 
9 | CCCCOCC(C)OCC(C)O (stereo not given) | -29% | 
10 | O=C(O)c1ccc[n+]([O-])c1 | 13.5% [at 42.5 µM] | 
11 | CCCCCCC(=O)OCC | 0.461% | 
12 | CNc1ncnc2nc[nH]c12 | 0% | 
13 | CCCCCCCCCCCCCCCCCCOCC(O)CO (stereo not given) | -3.05% [at 42.5 µM] | 
14 | C=CC(=O)N1CCOCC1 | 7.3% | 
15 | OCC(CO)(CO)COCC(CO)(CO)CO | 0.305% | 
16 | OC/C=C/c1ccccc1 | -8.74% | 
17 | NC(=O)c1c(Cl)cccc1Cl | -6.96% | 
18 | N#CCN(CC#N)CCN(CC#N)CC#N | 0% | 
19 | O=C(O)CCNC(=O)c1ccc(N=Nc2ccc(O)c(C(=O)O)c2)cc1 | -6.44% [at 42.5 µM] | 
20 | CC/C=C\CCCCO | -23% | 

Row | Structure (SMILES) | activity change, negative = inhibition | Potency
21 | FC(F)(F)C(F)(F)C(F)(F)C(F)(F)C(F)(F)C(F)(F)C(F)(F)C(F)(F)C(F)(F)C(F)(F)F | -15.5% [at 8.39 µM] | 
22 | Cc1ncc(CSSCc2cnc(C)c(O)c2CO)c(CO)c1O | -1.88% [at 42.5 µM] | 
23 | Cc1onc(-c2ccccc2)c1-c1ccc(S(N)(=O)=O)cc1 |  | 18.8 µM (active)
24 | CCCCCN(CCCCC)C(=O)C(CCC(=O)O)NC(=O)c1ccc(Cl)c(Cl)c1 (stereo not given) | 0.266% [at 42.5 µM] | 
25 | N[C@@H](CS)C(=O)O | 41.2% | 
26 | CCC(C(=O)NC(N)=O)c1ccccc1 (stereo not given) | 0.136% | 
27 | CO[Si](OC)(OC)OC | 10.2% | 
28 | CCCC(C)CO (stereo not given) | 22.5% | 
29 | N#CC1(O)CCCCC1 |  | 12.3 µM (active)
30 | C#CC(O)CCCCC (stereo not given) | 7.05% | 
31 | CC1(C)SC(C)(C)SC(C)(C)S1 | 6.6% | 
32 | O=C(O)c1ccccc1S | 11.9% [at 42.5 µM] | 
33 | CC(C)CCCC(C)CCCC(C)CCCCC(C)CCCC(C)CCCC(C)C (stereo not given) | -6.77% [at 42.5 µM] | 
34 | Cc1ccccc1Br | 24.4% | 
35 | CC1=CC(=O)CCC1 | 3.28% | 
36 | CCCC(=O)O[C@]1(C(=O)CCl)[C@@H](C)C[C@H]2[C@@H]3CCC4=CC(=O)C=C[C@]4(C)[C@@]3(F)C(=O)C[C@@]21C | 5.96% [at 42.5 µM] | 
37 | COc1ccc2cc(C=O)ccc2c1 | 19.5% [at 42.5 µM] | 
38 | COC(=O)CCCCCCCCC(=O)OC | 13.9% | 
39 | CC(C)=CCC/C(C)=C/C(=O)O | 6.39% | 
40 | CCN(CC)C(=O)c1ccc(O)c(OC)c1 | 0.0579% [at 42.5 µM] | 
